Bioassay records as filed in PubChem BioAssay.
Rows were chosen to be rich in hits. Some 5.1% of all compounds tested hit in one or more screens of this group.
Hsp90 Hop PPI – changes Hsp90-Hop TPR2A binding signal, up or down; AlphaScreen TPR2A-His6 binding biotin-Hsp90 C-terminal peptide; Potency, µM (series often up to 57 µM), inactives show at the top dose activity change, negative = inhibition; actives 0.44% (n = 71,000); AID 595; active = well fitted curve in either direction with a large enough effect; inconclusive = small, poorly fitted or top-dose-only effect, or another doubt; note: potency is the fitted concentration of half-maximal effect; % is set by controls: 0 for no effect and ±100 for the full control effect
Tau filament bind – tau filament binding; Potency, µM (titrated, usually from 57.1 µM), for the others: top-dose activity change, negative = inhibition; P10636; actives 2% (n = 71,000); AID 596; recombinant tau filaments, thioflavin S fluorescence, 15 h; filaments grown with octadecylsulfate alongside compound;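 note: potency is the fitted concentration of half-maximal effect; % is set by controls: 0 for no effect and ±100 for the full control effect; actives lower thioflavin S fluorescence by blocking filaments or displacing dye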
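Read-out: ThS fluorescence, 450 nm excitation/510 nm emission; lower signal marks blocked filament formation or displaced dye. Tau at 1 uM with 30 uM ODS, 10 uM ThS, 5 mM DTT, 100 mM NaCl, 10 mM HEPES pH 7.4; 15 h, 37 C.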
DNA Pol III inh – inhibitors of bacterial DNA polymerase III holoenzyme; actives 0.25% (n = 71,000); AID 603; reconstituted DNA polymerase III holoenzyme replication, biochemical; Potency, µM (top dose mostly 57.1 µM), for inactives: top-dose activity change, negative = inhibition; note: potency is the fitted concentration of half-maximal effect; % is set by controls: 0 for no effect and ±100 for the full control effect
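Reconstituted *E. coli* holoenzyme (0.35 nM Pol III, 1 nM beta, 154 nM SSB, 2 nM primase) was preincubated with compound for 15 min at RT. Synthesis on 1.4 nM ssM13Gori ran 35 min, then was stopped with PicoGreen/EDTA and read as dsDNA fluorescence.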
HEK293 cAMP ctrl – parental HEK293 cAMP activation (counter-screen) | parental HEK293 CNG cAMP sensor, membrane potential fluorescence | Potency, µM (doses to about 57.1 µM), inactives show at the top dose activation, most hits filed as activators | actives 2.5% (n = 73,000) | AID 938; note: potency is the fitted concentration of half-maximal effect; % of control where 0% means no effect; nearly all actives have a fitted effect of over 55% in size
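Parental HEK 293 cells stably expressing a cAMP-gated CNG channel were loaded with membrane potential dye containing 100 uM RO 20-1724 for 60 min. Compound added for 30 min; depolarization read as fluorescence intensity at 590 nm.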
TSHR agonist – agonists of human thyroid stimulating hormone receptor. Potency, µM (series often up to 57.1 µM), for the others: at the highest dose activation, usual class: activators. actives 0.48% (n = 73,000). P16473. AID 926. HEK293-CNG-TSHR cells (CNG channel as cAMP sensor), membrane potential dye, cAMP; active = well fitted activation curve with a large enough effect in the main read-out, with a control signal flat, not every such curve was filed as active; inconclusive = small, poorly fitted or top-dose-only effect, or a change in a side signal; inactive = no such curve, though single readings can be large or run the other way; % of control where 0% means no effect;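 note: the control signal comes from parental cells without the receptor; potency is the fitted concentration of half-maximal effect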
Target sequence (P16473 whole entry, looked up): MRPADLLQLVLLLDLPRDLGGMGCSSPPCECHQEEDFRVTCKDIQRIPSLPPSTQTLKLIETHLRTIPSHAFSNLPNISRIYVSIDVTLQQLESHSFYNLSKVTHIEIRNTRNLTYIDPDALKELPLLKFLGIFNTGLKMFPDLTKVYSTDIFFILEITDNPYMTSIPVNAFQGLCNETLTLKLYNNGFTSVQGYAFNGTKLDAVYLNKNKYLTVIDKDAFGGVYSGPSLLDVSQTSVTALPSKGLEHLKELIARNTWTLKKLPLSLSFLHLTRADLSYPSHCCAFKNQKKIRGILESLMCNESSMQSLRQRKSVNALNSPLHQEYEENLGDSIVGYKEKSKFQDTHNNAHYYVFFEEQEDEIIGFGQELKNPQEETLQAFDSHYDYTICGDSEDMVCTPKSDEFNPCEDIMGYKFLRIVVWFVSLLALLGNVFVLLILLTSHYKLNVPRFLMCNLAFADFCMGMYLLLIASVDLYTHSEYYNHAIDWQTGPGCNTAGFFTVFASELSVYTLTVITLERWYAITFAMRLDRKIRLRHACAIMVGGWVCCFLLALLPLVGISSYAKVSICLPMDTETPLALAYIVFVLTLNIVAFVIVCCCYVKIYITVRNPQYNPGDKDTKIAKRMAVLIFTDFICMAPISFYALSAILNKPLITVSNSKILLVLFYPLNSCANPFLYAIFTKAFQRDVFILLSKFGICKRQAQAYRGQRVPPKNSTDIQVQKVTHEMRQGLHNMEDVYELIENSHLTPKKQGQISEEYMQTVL
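cAMP rise detected as CNG-channel membrane depolarization by fluorescent dye (emission 590 nm), 30 min after compound, following 60 min dye loading containing 100 uM RO 20-1724 at room temperature. Cells: TSHR/CNG HEK 293, with parental CNG HEK 293 as control.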
Hsp90 TPR2A CRC – confirmation and counter-screen of Hsp90 TPR2A co-chaperone interaction disrupters. AID 632. AlphaScreen TPR2A-His6 / biotin-Hsp90 peptide binding. shares compounds with Hsp90 Hop PPI. activity, negative = inhibition, % at 40 µM or 46 µM, hits read low. actives 100% (n = 45);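 active = compound lowering the Hsp90 and TPR2A binding signal, whether or not the linker counterscreen also flagged it as an artifact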
An asterisk follows results filed as active; ? = inconclusive; . = no result given; + = active, no number; ! = not active in a repeat; [ ] = remark or other dose. Unless noted, calls come from the whole dose curve; as a rule, active = well fitted curve in the direction sought with a large enough effect; inconclusive = small, poorly fitted or top-dose-only effect, or another doubt; inactive = no such curve, though single readings can be large; an effect the other way counts as inactive or inconclusive.

SMILES | Hsp90 Hop PPI | Tau filament bind | DNA Pol III inh | HEK293 cAMP ctrl | TSHR agonist | others
CC1N(P(=O)(c2ccccc2)c2ccccc2)CC(O)(c2ccccc2)CC12CC2 (configuration not stated) | -5.6% | 16.5% | -3.7% | 15.8µM* | ?
Cn1nc(-c2ccccc2)nc2c(=O)n(C)c(=O)nc1-2 | . | . | . | . | . | Hsp90 TPR2A CRC=+
C[C@@]12CC[C@H]3[C@@H](CC=C4C[C@H](OS(=O)(=O)O)CC[C@]43C)[C@H]1CCC2=O | -6.8% | -0.1% | -5.3% | ? | ?
COc1ccc2c(c[n+](C)c3c4cc5c(cc4ccc23)OCO5)c1OC | -11.6% | 31.6µM* | -4.8% | -35.0% | ?
CC[N+](CC)(CCCNC1=CC(=O)C(NCCC[N+](CC)(CC)Cc2ccccc2)=CC1=O)Cc1ccccc1 | -5.3% | 31.6µM* | -5.2% | 2.0% | 0.1%
C[C@@H]1O[C@@H](O[C@H]2C[C@@H](O)[C@]3(CO)[C@@H]4[C@@H](O)C[C@]5(C)[C@H]([C@@H]6COC(=O)C6)CC[C@@]5(O)[C@H]4CC[C@@]3(O)C2)[C@H](O)[C@H](O)[C@@H]1O | -3.7% | -8.7% | -4.3% | 25.1µM* | ?
COc1ccc2[nH]c3c(c2c1)CCN=C3C | -21.2%[26 µM] | 2.51µM* | -9.3%[25.6 µM] | -4.9%[25.6 µM] | 15.1%[25.6 µM]
CCOC(=O)C1CCN(Cc2c(F)cccc2Cl)CC1 | 1.0% | 0.1% | -5.3% | ? | ?
C[C@H]1CC[C@]2(NC1)O[C@@H]1C[C@@H]3[C@@H]4CC=C5C[C@H](O)CC[C@@]5(C)[C@H]4CC[C@@]3(C)[C@H]1[C@@H]2C | -4.0% | ? | -0.8% | -2.6% | 2.2%
CC(C)CN1CCCC2(CCN(C(=O)c3ccncc3)CC2)C1 | -0.8% | 37.5% | -5.4% | 5.6% | -4.5%
COc1cccc2c1C(=O)c1c(O)c3c(c(O)c1C2=O)C[C@](O)(/C(C)=N\O)C[C@@H]3O[C@H]1C[C@H](N)[C@@H](O)[C@H](C)O1 | -5.0%[11 µM] | 1.58µM* | 1µM* | 13.8%[11.4 µM] | 0.7%[11.4 µM]
COc1ccc(P2(=O)Nc3ccccc3N2)cc1 | -7.6% | 15.8µM* | -12.7% | 2.6% | -17.8%
Nc1cccc(C(F)(F)F)c1 | -4.5% | 88.0% | -6.4% | ? | ?
CCOC(=O)C1CCN(/C=C2/C(=O)NC(=O)N(Cc3ccco3)C2=O)CC1 | -13.6% | -9.5% | 7.94µM* | 3.5% | 10.4%
C[C@@H]1CCC/C=C\[C@H]2C[C@H](O)C[C@@H]2[C@H](O)/C=C\C(=O)O1 | 2.3% | 15.3% | -7.7% | -5.0% | -8.0%
O=C(O)/C=C\c1ccc[c]([Sb](=[O])([OH])[OH])c1 | -8.1%[11 µM] | 5.1%[11.4 µM] | 0.2µM* | -0.2%[11.4 µM] | -6.7%[11.4 µM]
CCn1nc(-c2ccccc2)nc2c(=O)n(C)c(=O)nc1-2 | 1.26µM* | 79.5% | -0.3% | -4.9% | -20.7% | Hsp90 TPR2A CRC=+
C[C@@H](Cc1cccc(C(F)(F)F)c1)NCCCc1ccccc1 | -0.8% | -62.1% | 3.2% | 39.8µM* | ?
Clc1ccc(N2C[C@H]3CC[C@@H](C2)N3)nn1 | -6.3% | 7.1% | 2.7% | 1.9% | 3.1%
Cc1nc2c(=O)n(C)c(=O)nc-2n(C)n1 | . | . | . | . | . | Hsp90 TPR2A CRC=+
COc1cc2cc(c1Cl)N(C)C(=O)C[C@H](OC(=O)C(C)C)[C@]1(C)O[C@@H]1[C@@H](C)[C@H]1C[C@](O)(NC(=O)O1)[C@@H](OC)/C=C\C=C(\C)C2 | -4.1%[11 µM] | 10.2%[11.4 µM] | -9.6%[11.4 µM] | 1µM* | ?
NCCP(=O)(O)O | 0.1%[11 µM] | 8.9%[11.4 µM] | -3.8%[11.4 µM] | -2.9%[11.4 µM] | -0.5%[11.4 µM]
CN[C@H]1[C@H](C)O[C@@H](O[C@@H]2C/C=C(/C)C/C(C)=C\C=C/CC[C@@H](C)CNC(=O)/C=C\C=C/[C@H]2C)C[C@@H]1O | -2.6%[11 µM] | 195.9%[11.4 µM] | 2.8%[11.4 µM] | 4.4%[11.4 µM] | -0.7%[11.4 µM]
CC1=NN=C(c2ccc(N)cc2)c2cc3c(cc2C1)OCO3 | ? | 31.6µM*! | -0.9% | 4.5% | 4.2%
CC(C)[C@@]1(NC(=O)[C@H]2C[C@H]3c4cccc5[nH]cc(c45)C[C@@H]3N(C)C2)O[C@]2(O)[C@H]3CCCN3C(=O)[C@H](Cc3ccccc3)N2C1=O | ? | 32.6% | -1.0% | -4.6% | -38.6%
SMILES | Hsp90 Hop PPI | Tau filament bind | DNA Pol III inh | HEK293 cAMP ctrl | TSHR agonist | others
CC[C@@H]1CN2CC[C@@H]1C[C@H]2[C@@H](O)c1ccnc2ccc(OC)cc12 | -2.0% | ? | -1.6% | ? | ?
CC(=O)N1C[C@@H]2C[C@H](C1)c1cccc(=O)n1C2 | -1.9% | -26.2% | -3.5% | 1.4% | 2.5%
CN(C)[C@@H]1C(=O)C(C(N)=O)=C(O)[C@]2(O)C(=O)C3=C(O)c4c(O)cccc4[C@@](C)(O)[C@@H]3C[C@@H]12 | -2.8% | ? | -3.2% | 4.4% | -4.3%
O=Cc1ccccc1 | -3.2% | 2.1% | 0.6% | 8.2% | 4.2%
[Cl-].[Cl-].[Hg+2] | -0.1% | 11.8% | 31.6µM* | . | .
O=[As](O)(O)c1ccc(Cc2ccc([As](=O)(O)O)cc2)cc1 | -5.3%[11 µM] | -4.6%[11.4 µM] | -4.2%[11.4 µM] | -5.5%[11.4 µM] | 2.2%[11.4 µM]
CN1[C@H]2CC(OC(=O)[C@H](CO)c3ccccc3)C[C@H]1[C@H]1O[C@H]12 (some centres not stated) | -2.4% | -0.1% | -2.7% | -2.8% | 1.0%
